Reference: the supplement of paper PMC10849652
About 8,800 targets were measured; listed, in parts, are those with a hit and a random draw of the rest. About 0.5% of all pairs of compound and target were hits. Values without a mark were called inactive.

How the values were obtained:
Assay in all cases: log2 fold change, soluble protein after heating vs DMSO (PISA); higher = thermal stabilisation; K562 lysate, 10 uM; active = over 0.2 and 3.5 SD of the protein, either way, in both replicates (recomputed)
[1] = compound: C1=CC=C(C=C1)[C@H](COC2=CC3=C(C=C2)NC(=O)N3)NC(=O)C4=CC=CN(C4=O)CC5=CC(=C(C=C5)F)F
Outline: (§1)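 Thermal stability, expressed as log-two fold change relative to solvent controls, is given from duplicates. Crude K562 extract in PBS pH 7.4 with 1 mM MgCl2, at 1 mg/mL protein, was treated with 10 μM compound for 30 min and heated in aliquots for 3 min across 48°C-58°C. After pooling, adjustment to 0.5% NP-40 at 4°C and centrifugation at 21,000xg for 90 min, supernatant protein was measured by TMTpro 16plex LC-MS/MS with channel sums equalised.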

[2] = compound: CC1=C(SC2=C1C(=N[C@H](C3=NN=C(N32)C)CC(=O)N)C4=CC=C(C=C4)Cl)C
Outline: as §1

[3] = compound: CC1=C2C(=CC=C1)N=C(N(C2=O)C3=CC=CC=C3C)CN4C=NC5=C(N=CN=C54)N
Outline: as §1

[4] = compound: Cc1sc2c(c1C)C(c1ccc(Cl)cc1)=N[C@@H](CC(=O)OC(C)(C)C)c1nnc(C)n1-2
Outline: as §1

[5] = compound: c1ccc([C@@H]2C[C@H]2NC2CCNCC2)cc1
Outline: as §1

Sequence of UniProt Q9Y5J1 (Q9Y5J1 whole entry, looked up): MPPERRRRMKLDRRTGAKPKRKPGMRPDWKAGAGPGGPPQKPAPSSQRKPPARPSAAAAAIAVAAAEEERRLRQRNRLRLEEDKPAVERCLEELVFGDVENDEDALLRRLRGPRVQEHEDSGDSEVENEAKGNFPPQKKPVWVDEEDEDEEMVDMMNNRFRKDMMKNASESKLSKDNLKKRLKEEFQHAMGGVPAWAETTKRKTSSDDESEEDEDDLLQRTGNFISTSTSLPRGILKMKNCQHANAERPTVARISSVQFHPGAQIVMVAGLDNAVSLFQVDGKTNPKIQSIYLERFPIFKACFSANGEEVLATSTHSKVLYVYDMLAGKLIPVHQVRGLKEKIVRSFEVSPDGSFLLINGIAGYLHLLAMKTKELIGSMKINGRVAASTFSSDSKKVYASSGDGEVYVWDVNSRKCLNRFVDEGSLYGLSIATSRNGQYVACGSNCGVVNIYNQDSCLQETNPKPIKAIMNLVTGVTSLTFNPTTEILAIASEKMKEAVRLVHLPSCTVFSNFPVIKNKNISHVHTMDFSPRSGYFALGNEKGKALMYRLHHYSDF
Sequence of UniProt Q9UKW4 (Q9UKW4 whole entry, looked up): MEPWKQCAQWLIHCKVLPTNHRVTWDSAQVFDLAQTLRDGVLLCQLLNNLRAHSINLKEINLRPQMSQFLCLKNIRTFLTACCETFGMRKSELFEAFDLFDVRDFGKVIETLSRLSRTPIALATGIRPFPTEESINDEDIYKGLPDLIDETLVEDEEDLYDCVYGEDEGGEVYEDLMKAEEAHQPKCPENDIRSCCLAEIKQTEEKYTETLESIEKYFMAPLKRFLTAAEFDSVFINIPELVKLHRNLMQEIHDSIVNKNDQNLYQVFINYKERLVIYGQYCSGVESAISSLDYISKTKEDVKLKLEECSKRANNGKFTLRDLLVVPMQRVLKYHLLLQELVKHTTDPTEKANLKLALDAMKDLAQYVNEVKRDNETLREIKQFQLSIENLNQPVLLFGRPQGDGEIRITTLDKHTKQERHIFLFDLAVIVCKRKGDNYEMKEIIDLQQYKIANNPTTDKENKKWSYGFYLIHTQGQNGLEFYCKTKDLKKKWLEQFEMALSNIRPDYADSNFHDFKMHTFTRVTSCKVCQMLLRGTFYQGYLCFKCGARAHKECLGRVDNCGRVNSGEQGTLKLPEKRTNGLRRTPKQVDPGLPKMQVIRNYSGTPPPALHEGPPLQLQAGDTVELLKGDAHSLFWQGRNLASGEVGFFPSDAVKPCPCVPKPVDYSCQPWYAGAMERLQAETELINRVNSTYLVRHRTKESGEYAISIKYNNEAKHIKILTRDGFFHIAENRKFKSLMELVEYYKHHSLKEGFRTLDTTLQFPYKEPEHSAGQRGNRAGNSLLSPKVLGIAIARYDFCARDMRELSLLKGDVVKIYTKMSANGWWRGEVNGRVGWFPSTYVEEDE
Sequence of UniProt Q709C8 (Q709C8 whole entry, looked up): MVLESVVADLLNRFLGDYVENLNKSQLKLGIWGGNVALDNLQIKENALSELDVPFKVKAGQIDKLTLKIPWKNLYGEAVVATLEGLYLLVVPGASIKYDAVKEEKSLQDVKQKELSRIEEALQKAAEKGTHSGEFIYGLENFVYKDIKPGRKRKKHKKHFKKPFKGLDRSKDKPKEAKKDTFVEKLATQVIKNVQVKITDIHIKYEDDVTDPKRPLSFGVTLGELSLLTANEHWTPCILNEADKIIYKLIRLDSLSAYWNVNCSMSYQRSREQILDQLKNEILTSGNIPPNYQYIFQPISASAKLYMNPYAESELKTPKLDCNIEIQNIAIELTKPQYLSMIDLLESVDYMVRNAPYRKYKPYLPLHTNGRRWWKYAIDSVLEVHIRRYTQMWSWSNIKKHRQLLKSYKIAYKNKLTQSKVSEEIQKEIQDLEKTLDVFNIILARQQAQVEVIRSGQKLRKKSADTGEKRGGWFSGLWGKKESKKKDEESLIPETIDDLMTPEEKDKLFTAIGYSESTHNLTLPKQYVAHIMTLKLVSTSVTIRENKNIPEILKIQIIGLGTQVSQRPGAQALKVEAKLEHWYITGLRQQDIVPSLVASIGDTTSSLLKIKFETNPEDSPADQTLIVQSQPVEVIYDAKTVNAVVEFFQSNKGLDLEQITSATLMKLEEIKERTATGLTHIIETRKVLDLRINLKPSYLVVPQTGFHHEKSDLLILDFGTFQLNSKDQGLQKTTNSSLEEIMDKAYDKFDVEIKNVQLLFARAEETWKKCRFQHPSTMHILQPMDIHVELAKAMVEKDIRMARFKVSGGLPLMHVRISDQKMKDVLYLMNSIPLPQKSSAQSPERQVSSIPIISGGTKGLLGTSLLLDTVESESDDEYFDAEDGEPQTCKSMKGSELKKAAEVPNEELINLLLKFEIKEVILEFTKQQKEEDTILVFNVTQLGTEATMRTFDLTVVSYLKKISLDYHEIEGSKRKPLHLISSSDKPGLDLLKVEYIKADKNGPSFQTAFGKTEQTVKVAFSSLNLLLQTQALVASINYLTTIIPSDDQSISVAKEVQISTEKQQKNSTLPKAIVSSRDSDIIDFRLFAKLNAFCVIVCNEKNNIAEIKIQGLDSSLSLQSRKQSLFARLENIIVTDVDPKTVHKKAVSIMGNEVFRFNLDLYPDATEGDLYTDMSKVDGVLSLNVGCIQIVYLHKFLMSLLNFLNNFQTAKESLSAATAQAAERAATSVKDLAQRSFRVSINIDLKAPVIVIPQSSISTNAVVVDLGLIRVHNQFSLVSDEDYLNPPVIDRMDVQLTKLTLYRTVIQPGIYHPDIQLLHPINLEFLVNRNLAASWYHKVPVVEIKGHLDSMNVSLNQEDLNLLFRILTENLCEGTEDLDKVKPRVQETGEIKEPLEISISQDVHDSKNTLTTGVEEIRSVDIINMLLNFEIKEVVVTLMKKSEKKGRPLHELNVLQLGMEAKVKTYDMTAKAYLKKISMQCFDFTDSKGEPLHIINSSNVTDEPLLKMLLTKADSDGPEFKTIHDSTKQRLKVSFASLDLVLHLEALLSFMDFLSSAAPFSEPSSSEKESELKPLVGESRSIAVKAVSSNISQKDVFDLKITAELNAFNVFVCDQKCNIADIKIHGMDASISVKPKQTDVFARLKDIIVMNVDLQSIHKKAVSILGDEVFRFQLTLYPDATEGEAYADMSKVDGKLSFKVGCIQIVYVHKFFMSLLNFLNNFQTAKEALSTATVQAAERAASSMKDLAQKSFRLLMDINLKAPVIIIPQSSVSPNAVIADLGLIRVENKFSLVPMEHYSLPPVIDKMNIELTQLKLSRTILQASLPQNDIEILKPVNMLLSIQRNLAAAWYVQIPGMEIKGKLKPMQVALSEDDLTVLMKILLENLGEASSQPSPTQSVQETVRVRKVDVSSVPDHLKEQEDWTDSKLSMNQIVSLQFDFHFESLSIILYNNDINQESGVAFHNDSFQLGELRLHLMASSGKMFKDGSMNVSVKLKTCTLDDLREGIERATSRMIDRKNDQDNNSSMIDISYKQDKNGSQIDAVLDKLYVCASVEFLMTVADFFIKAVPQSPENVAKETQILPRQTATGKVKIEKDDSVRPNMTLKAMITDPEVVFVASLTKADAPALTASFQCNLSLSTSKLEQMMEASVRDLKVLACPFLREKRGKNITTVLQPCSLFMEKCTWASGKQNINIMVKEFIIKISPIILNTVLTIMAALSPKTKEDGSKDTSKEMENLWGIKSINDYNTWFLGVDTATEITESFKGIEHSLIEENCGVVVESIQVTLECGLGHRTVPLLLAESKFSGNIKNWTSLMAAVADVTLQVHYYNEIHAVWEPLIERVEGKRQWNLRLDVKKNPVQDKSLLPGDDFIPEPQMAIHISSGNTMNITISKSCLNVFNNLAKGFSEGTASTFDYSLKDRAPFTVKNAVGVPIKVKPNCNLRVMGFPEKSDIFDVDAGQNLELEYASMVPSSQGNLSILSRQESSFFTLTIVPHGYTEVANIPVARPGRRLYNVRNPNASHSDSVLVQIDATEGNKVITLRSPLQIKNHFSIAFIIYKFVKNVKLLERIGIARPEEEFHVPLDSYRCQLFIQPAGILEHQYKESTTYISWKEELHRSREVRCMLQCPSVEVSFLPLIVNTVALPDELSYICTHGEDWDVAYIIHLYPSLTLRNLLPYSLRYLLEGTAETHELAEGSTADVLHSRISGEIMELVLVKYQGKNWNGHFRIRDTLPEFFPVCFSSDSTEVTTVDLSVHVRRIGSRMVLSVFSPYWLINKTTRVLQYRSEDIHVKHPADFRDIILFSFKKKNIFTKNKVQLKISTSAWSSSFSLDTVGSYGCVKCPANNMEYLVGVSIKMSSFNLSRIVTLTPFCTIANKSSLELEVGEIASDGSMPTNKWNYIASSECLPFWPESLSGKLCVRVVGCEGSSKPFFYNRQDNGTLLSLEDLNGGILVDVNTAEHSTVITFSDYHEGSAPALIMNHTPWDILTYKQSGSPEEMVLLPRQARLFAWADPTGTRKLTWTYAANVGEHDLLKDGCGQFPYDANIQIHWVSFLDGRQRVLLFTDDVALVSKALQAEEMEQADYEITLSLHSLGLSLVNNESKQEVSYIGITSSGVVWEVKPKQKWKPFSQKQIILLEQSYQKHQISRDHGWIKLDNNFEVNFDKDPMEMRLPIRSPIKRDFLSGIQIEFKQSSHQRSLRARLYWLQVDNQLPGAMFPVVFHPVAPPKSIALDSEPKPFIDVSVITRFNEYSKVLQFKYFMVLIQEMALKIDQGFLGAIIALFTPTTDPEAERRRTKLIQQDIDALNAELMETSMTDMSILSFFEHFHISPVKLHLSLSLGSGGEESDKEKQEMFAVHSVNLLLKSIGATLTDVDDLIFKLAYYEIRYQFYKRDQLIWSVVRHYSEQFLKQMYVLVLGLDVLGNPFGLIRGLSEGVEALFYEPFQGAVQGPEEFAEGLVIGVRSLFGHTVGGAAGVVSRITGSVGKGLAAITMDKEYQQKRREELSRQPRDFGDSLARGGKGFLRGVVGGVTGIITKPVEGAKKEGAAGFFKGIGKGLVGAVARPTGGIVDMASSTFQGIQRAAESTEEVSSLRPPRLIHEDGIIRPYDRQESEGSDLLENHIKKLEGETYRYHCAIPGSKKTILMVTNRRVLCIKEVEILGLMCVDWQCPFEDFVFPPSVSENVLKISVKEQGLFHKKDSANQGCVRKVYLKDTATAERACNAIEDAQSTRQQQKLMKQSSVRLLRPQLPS

| Target | log2 fold change [1] | log2 fold change [2] | log2 fold change [3] | log2 fold change [4] | log2 fold change [5] |
| --- | --- | --- | --- | --- | --- |
| YTHDC2 (UniProt Q9H6S0) | 0.004 | -0.018 | -0.078 | -0.002 | 0.058 |
| ZFYVE19 isoform 3 (UniProt Q96K21) | 0.062 | -0.075 | – | – | – |
| YLPM1 (UniProt P49750) | -0.029 | -0.04 | 0.034 | 0.005 | 0.05 |
| WDR3 (UniProt Q9UNX4) | 0.039 | -0.026 | 0.006 | -0.014 | 0.056 |
| VAV1 (UniProt P15498) | -0.025 | 0.001 | -0.011 | -0.017 | -0.068 |
| WDR45 isoform 2 (UniProt Q9Y484) | -0.024 | 0.061 | 0.073 | -0.018 | -0.014 |
| XPO6 (UniProt Q96QU8) | -0.053 | 0.057 | 0.023 | 0.039 | -0.045 |
| URGCP (UniProt Q8TCY9) | 0.003 | 0.036 | 0.044 | 0.047 | – |
| ZMYND8 isoform 19 (UniProt Q9ULU4) | -0.006 | -0.011 | 0.055 | 0.011 | -0.026 |
| VANGL1 (UniProt Q8TAA9) | 0.064 | 0.088 | -0.055 | -0.004 | -0.076 |
| ZFPM1 (UniProt Q8IX07) | 0.073 | -0.033 | -0.012 | -0.036 | 0.078 |
| VPS54 (UniProt Q9P1Q0) | -0.157 | 0.136 | 0.044 | 0.053 | -0.217 |
| ZBTB33 (UniProt Q86T24) | 0.046 | -0.082 | 0.003 | 0 | -0.015 |
| UNKL (UniProt E9PDK2) | -0.025 | 0.09 | 0.249 | 0.022 | – |
| UNC45A (UniProt Q9H3U1) | -0.036 | -0.011 | 0.036 | 0.004 | 0.039 |
| WDR36 (UniProt Q8NI36) | 0.006 | 0.001 | 0.06 | 0.025 | 0.035 |
| YDJC (UniProt A8MPS7) | 0.001 | -0.012 | -0.003 | 0.012 | 0.018 |
| WDR77 (UniProt Q9BQA1) | 0.02 | 0.012 | 0.012 | 0.006 | 0.006 |
| WRN (UniProt Q14191) | 0.006 | -0.017 | 0.009 | 0.01 | 0.006 |
| ZNHIT6 (UniProt Q9NWK9) | 0.106 | -0.063 | 0.013 | 0.089 | 0.008 |
| YTHDF3 (UniProt Q7Z739) | -0.111 | 0.021 | 0.063 | -0.01 | -0.018 |
| WEE1 (UniProt P30291) | -0.002 | -0.099 | -0.047 | 0.03 | – |
| WDR20 isoform 7 (UniProt Q8TBZ3) | -0.037 | -0.002 | 0.035 | -0.176 | -0.124 |
| VRK1 (UniProt Q99986) | -0.002 | 0.017 | 0.023 | -0.005 | 0.034 |
| ZNF593 (UniProt O00488) | -0.038 | 0.051 | 0.008 | 0.127 | 0.035 |
| ZNF451 (UniProt Q9Y4E5) | -0.038 | 0.03 | -0.014 | 0.018 | 0.009 |
| VPS11 (UniProt Q9H270) | -0.018 | -0.001 | 0.044 | 0.048 | 0.029 |

| Target | log2 fold change [1] | log2 fold change [2] | log2 fold change [3] | log2 fold change [4] | log2 fold change [5] |
| --- | --- | --- | --- | --- | --- |
| VPS18 (UniProt Q9P253) | -0.014 | 0.013 | 0.032 | 0.067 | 0.012 |
| XPNPEP1 isoform 3 (UniProt Q9NQW7) | -0.007 | -0.025 | 0.002 | 0.044 | -0.006 |
| WRNIP1 (UniProt Q96S55) | -0.051 | -0.033 | 0.024 | 0.016 | 0.06 |
| ZNF609 (UniProt O15014) | 0.009 | 0.008 | 0.078 | -0.047 | -0.082 |
| VHL (UniProt P40337) | 0.165 | 0.004 | -0.029 | -0.178 | 0.08 |
| WDR91 (UniProt A4D1P6) | -0.009 | 0.027 | 0.009 | -0.02 | 0.026 |
| WIPI2 (UniProt Q9Y4P8) | 0.03 | -0.033 | -0.008 | -0.055 | -0.096 |
| VPS13C (UniProt Q709C8) | -0.111 | -0.002 | 0.061 | 0.018 | 0.008 |
| YME1L1 (UniProt Q96TA2) | 0.004 | -0.021 | 0.032 | -0.008 | 0.002 |
| USP34 (UniProt Q70CQ2) | -0.002 | -0.015 | 0 | -0.004 | 0.073 |
| VAC14 (UniProt Q08AM6) | -0.008 | -0.008 | 0.042 | -0.012 | 0.001 |
| XAB2 (UniProt Q9HCS7) | -0.009 | 0.05 | 0 | -0.018 | 0.035 |
| ZMAT2 (UniProt Q96NC0) | 0.037 | -0.01 | 0.03 | 0.03 | 0.013 |
| VAV3 isoform 4 (UniProt Q9UKW4) | 0.089 | -0.012 | 0.096 | 0.001 | -0.391 |
| ZNF845 (UniProt Q96IR2) | -0.239 | 0.048 | 0.114 | -0.058 | 0.083 |
| ZC3H13 (UniProt Q5T200) | -0.005 | -0.039 | 0.013 | -0.061 | 0.136 |
| UTP3 (UniProt Q9NQZ2) | -0.009 | -0.035 | 0.076 | -0.158 | 0.018 |
| USP22 (UniProt Q9UPT9) | 0.039 | -0.025 | 0.012 | 0.045 | 0.055 |
| UTP18 (UniProt Q9Y5J1) | 0.117 | -0.005 | -0.088 | -0.013 | 0.059 |
| UXT isoform 2 (UniProt Q9UBK9) | 0.033 | 0.026 | 0.008 | -0.053 | -0.071 |
| VPS28 (UniProt Q9UK41) | -0.087 | -0.04 | -0.013 | 0.073 | 0 |
| VPS35L (UniProt Q7Z3J2) | 0.013 | 0.004 | 0.044 | -0.032 | 0.013 |
| XPO5 (UniProt Q9HAV4) | -0.046 | -0.021 | 0.002 | -0.021 | 0.032 |
| YWHAQ (UniProt P27348) | 0.002 | 0.021 | -0.001 | 0.076 | 0.181 |
| WDR7 (UniProt Q9Y4E6) | 0.055 | 0.011 | 0.019 | 0.029 | -0.027 |
| WDR24 (UniProt Q96S15) | -0.066 | -0.475 (active) | -0.093 | 0.002 | -0.024 |
| WDR62 isoform 4 (UniProt O43379) | 0.026 | -0.004 | -0.011 | 0.003 | 0.038 |
